Bioassay records as filed in PubChem.
Compounds with a hit are over-represented: about 14% of the library has one in this group of screens.
LASV entry inh: blocks Lassa virus binding to or entry into cells; Lassa virus pseudotype entry inhibition, cell reporter; Potency, µM (doses to about 37.9 µM), for the others: at the highest dose activity change, negative = inhibition, hits mostly inhibitors; hit rate 1.2% among 300,000; calls by dose curve; tested in HEK293 cells; note: potency is the fitted concentration of half-maximal effect; nearly all actives have a fitted effect of over 50% in size
Marburg entry inh: inhibitors of Marburg virus binding or cell entry. hit rate 1.8% among 300,000. Marburg virus pseudotyped entry inhibition, cell reporter. AID 540276. Potency, µM (top dose mostly 37.8 µM), for inactives: top-dose activity change, negative = inhibition, hits mostly inhibitors; calls by dose curve; tested in HEK293 cells; note: potency is the fitted concentration of half-maximal effect
Pf growth 96h: P. falciparum growth inhibition at 96 hours; Potency, µM (titrated, usually from 28.7 µM), without a hit: at the top dose activity change, negative = inhibition, hits mostly inhibitors; hit rate 6.9% among 320,000; AID 504834; P. falciparum luciferase reporter growth, 96 h; note: potency is the fitted concentration of half-maximal effect
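Luminescence readout: decreased luciferase signal marks inhibited growth of reporter-expressing P. falciparum in infected red cells (2% hematocrit, 0.05% parasitemia final), exposed to compound two generations (96 h, 37 C, 5% CO2).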
HCV inhibitor: inhibitors of hepatitis C virus infection. Huh7.5.1 HCVcc-Cre infection, luciferase reporter, 44 h. AID 651820. hit rate 3.4% among 340,000. Potency, µM (doses to about 41.8 µM), for inactives: at the top dose activity change, negative = inhibition, most hits filed as inhibitors; note: potency is the fitted concentration of half-maximal effect
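Cells seeded at 1,000/well and cultured 4 h, then compounds added followed by HCVcc-Cre virus (~0.5 moi). After 44 h further culture, luciferase substrate was added, plates held 15 min at room temperature, and luminescence read for 15 sec.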
HCMV antiviral: blocks human cytomegalovirus replication. HFF cells, HCMV-luciferase reporter, 72 h; hits give low values. activity change, negative = inhibition, % at 57.5 µM. hit rate 4.5% among 410,000. AID 1259415; in the data active = activity change below about -60%; inconclusive = no clear call, values can overlap the other calls; inactive = above about -39%
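Screen run at 2 compound doses on HFFs infected with reporter HCMV, MOI 1 PFU/cell. Luciferase activity from cell lysates at 72 h post infection gave inhibition relative to buffer-only and Salinomycin wells.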
Pf growth 48h: P. falciparum growth inhibition at 48 hours (one generation). P. falciparum luciferase growth in erythrocytes, 48 h. Potency, µM (highest dose often 28.7 µM), inactives show top-dose activity change, negative = inhibition, usual class: inhibitors. hit rate 5.9% among 310,000; note: potency is the fitted concentration of half-maximal effect
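First compound was added to culture medium, then infected red cells at 0.1% parasitemia and 2% hematocrit (final). After incubation at 37 C under 5% CO2, luciferase detection reagent was dispensed and light output recorded.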
* marks the source's active call; other numbers are inactive results; i = inactive; u = inconclusive; x = no result shown; ! = not active in a repeat; [ ] = another dose, or the depositor's remark. Unless noted, calls come from the whole dose curve; as a rule, active = well fitted inhibition curve with a large enough effect; inconclusive = small, poorly fitted or top-dose-only effect, or another doubt; inactive = no such curve, though single readings can be large or run the other way. % is set by controls: 0 for no effect and ±100 for the full control effect.

SMILES	LASV entry inh	Marburg entry inh	Pf growth 96h	HCV inhibitor	HCMV antiviral	Pf growth 48h
O=C(c1ccoc1)N1CCC2(CCCN(Cc3ccc(F)c(F)c3)C2)C1 (stereo not drawn)	1.9%	14.5%	11.7µM*	x	-2.8	u
COc1ccc(/C=N/NC(=O)c2cccc([N+](=O)[O-])c2)cc1OS(=O)(=O)c1ccc(C)cc1	-1.4%	u	-30.3%	-22.4%	-10.9	u
COc1ccc(Cl)cc1NC(=O)CSc1nnc(C)n2c1cc1occc12	1.3%[46.1 µM]	x	x	x	-3.4	x
COc1ccc(CC(=O)Nc2cccc(S(=O)(=O)N3CCOCC3)c2)cc1OC	x	x	u	3.55µM*	-66.1*	-23.1%
Cc1[nH]c(=O)c(C#N)cc1-c1ccccc1	23.7%	24.0%	-0.2%	12.8%	22.5	-12.5%
[O-][n+]1onc2c1CCC(=N/O)/C2=N\Nc1ccccc1	x	x	4.65µM*	x	x	7.38µM*
CCOC(=O)[C@]12CCC=C1N(Cc1cccc3ccccc13)C(=O)[C@H](CC(=O)NCCC(C)C)C2	x	x	x	x	1.5	x
C1CCC2(CC1)C1=C(CCCC1)Nc1nnnn12	-6.4%	-9.5%	-10.2%	7.4%	-92.6*	1.1%
COc1cccc(S(=O)(=O)Nc2ccc3c(c2)[C@H]2C[C@H](CC(=O)N[C@@H](C)c4ccccc4)O[C@H](CO)[C@H]2O3)c1	x	x	x	x	-11.8	x
COc1cccc(-c2nnc3n2N=C(c2cc(OC)ccc2OC)CS3)c1	u	u	u	10µM*	-61.9*	u
C[n+]1ccccc1/C=C1\Sc2ccccc2N1CCO	u	-24.4%	2.08µM*	u	u	u
CCN1CCN(C(C(=O)NC2CCCCC2)c2cc3ccccc3o2)CC1 (stereo not drawn)	x	x	x	x	-8.3	x
Cc1ccc(N(C(=O)Cn2nnc(-c3cccs3)n2)C(C(=O)NC2CCCC2)c2ccncc2)cc1 (stereo not drawn)	5.7%	u	-3.8%	-2.1%	-30.9	u
Nc1c(Cl)cnn(-c2ccccc2)c1=O	x	x	x	15.4%	18.3	x
CCOC(=O)c1nn(-c2ccc3c(c2)OCO3)cc1O	16.6%	-24.2%	63.3%	-0.7%	-101.4*	99.7%
CCc1ccc(-c2cc(C)no2)cc1S(=O)(=O)N1CCN(c2ccccn2)CC1	-28.3%[46.1 µM]	u	u	u	0.0	u
Cc1nc(N2CCN(Cc3nc4ccccc4[nH]3)CC2)c2oc3ccccc3c2n1	5.0%	-5.1%	5.86µM*	u	-12.6	u
Cc1ccc(C)c(CSc2cn(CCNC(=O)c3cccs3)c3ccccc23)c1	u	u	x	x	-83.4*	x
COc1ccc(-c2nc(C)sc2CC(=O)O)cc1	-1.3%	u	x	13.7%	-82.5*	u
CCc1ccccc1NC(=O)CCN1C(=O)C2CC=CCC2C1=O (stereo not drawn)	x	x	11.7µM*	10.5%	21.1	27.0%
COc1ccc2nc(C)cc(Sc3nc4ccccc4s3)c2c1	15.8µM*	u	u	u	-98.6*	u
Cc1ccc(C(=O)N/C(=C\c2ccc(-c3ccc(Cl)cc3)o2)C(=O)NCCCN(C)C)cc1	u	6.31µM*	9.28µM*	u	-71.6*	10.4µM*
Cc1ccccc1C(=O)NC1CCN(CC(=O)Nc2ccccc2)CC1	x	x	0.0%	1.6%	-89.6*	-4.3%
CC(C)N1CCc2c(sc(NC(=O)c3cc(-c4cccs4)nc4ccccc34)c2C(N)=O)C1	u	u	u	10µM*	x	u
CCCCOC(=O)c1ccc(Nc2ncnc3c2cnn3-c2cccc(C)c2)cc1	11.6%[46.1 µM]	x	x	x	-1.6	x
SMILES	LASV entry inh	Marburg entry inh	Pf growth 96h	HCV inhibitor	HCMV antiviral	Pf growth 48h
CCCN(C(=O)c1cc(S(=O)(=O)N2CCc3ccccc32)cn1C)c1ccc(OCC)cc1	17.2%[46.1 µM]	x	x	x	-74.7*	x
Cc1ccc(Sc2ccc(N3CCC(C(=O)Nc4ccc(C)c(F)c4)CC3)nn2)cc1	-0.7%[46.1 µM]	-2.8%[46.1 µM]	x	x	-4.6	x
COc1ccc(-c2ccc3c(c2)[C@@H]2C[C@H](N(C)C(=O)Nc4ccccc4)[C@H]([C@H](C)O)C(=O)N2CC3)cc1	x	x	x	2µM*	-4.9	x
C=CCn1c(C(C)n2c(-c3cnccn3)nc3ccccc32)nc2ccccc21 (stereo not drawn)	x	x	x	x	-32.1	x
C[C@@H]1C=CCCO[C@]12C(=O)N(Cc1ccc(F)cc1)c1cccc(Br)c12	x	-20.9%[14.2 µM]	x	x	x	x
O=C(Cn1nnc(-c2ccc(N3CCOCC3)cc2)n1)OC1CCCCC1	u	7.0%	7.38µM*	4.2%	-15.5	234.7%
CCOC(=O)c1ccc(N2CC3=C(C2=O)C(c2ccc(OC)cc2)NC(=O)N3C)cc1 (stereo not drawn)	-38.1%[46.1 µM]	x	x	x	-12.3	x
Cc1ccc(-c2nn3c(C)nnc3s2)cc1NC(=O)c1ccc(-c2ccc(Cl)cc2Cl)o1	u	14.6µM*	x	u	-73.6*	9.3%
O=C(O)c1ccc([N+](=O)[O-])c(CS(=O)(=O)c2ccccc2)c1	-12.1%	7.5%	4.1%	-0.8%	-27.5	x
CCOC(=O)C1(Cc2cccc(OC)c2)CCN(Cc2ccc(C)s2)CC1	4.47µM*	5.01µM*	u	u	-3.0	u
COc1ccccc1NC(=O)C(C)NS(=O)(=O)c1ccc(F)cc1 (stereo not drawn)	-1.6%	-3.4%	x	1.0%	29.8	-24.0%
CC(=O)Nc1ccc(S(=O)(=O)NCCc2ccc(F)cc2)cc1	-36.1%[14.3 µM]	17.2%	u	x	-20.0	5.3%
COc1cccc(N2CCN(C(=O)c3ccc(CS(=O)c4ccc(Cl)cc4)o3)CC2)c1 (stereo not drawn)	x	x	13.1µM*	-9.3%	-34.6	u
Cc1ccc([C@H]2C[C@]34CNS(=O)(=O)[C@H]3C[C@H]2O4)cc1	x	x	x	x	22.6	x
CSC1=Nc2ccccc2N=C(N2CCCC2)C1	x	x	x	x	-24.1	x
NC(=O)c1nsc(C(=O)N(c2cccc(O)c2)C(C(=O)NC2CCCC2)c2ccc(Cl)cc2)c1N (stereo not drawn)	-14.9%	0.8%[46.1 µM]	19.2%	-19.1%	-6.4	-1.8%
Cc1ccc(Cl)cc1NC(=O)C1CCN(c2nnc(C)c3c(C)n(-c4ccccc4)nc23)CC1	-7.2%[46.1 µM]	x	x	x	u	x
CCN(CC)C(=O)c1ccc(N2C(=O)C3CC=C(Cl)CC3C2=O)cc1 (stereo not drawn)	4.5%	-16.1%[46.1 µM]	-4.4%	7.8%	25.0	7.6%
O=C(Cc1ccc(F)cc1)Nc1ccc2[nH]ncc2c1	3.9%	0.2%	31.4%	-1.6%	85.0	12.7%
C/C(=N\O)c1ccc(N2C(=O)C3CC=C(Cl)CC3C2=O)cc1 (stereo not drawn)	-1.5%	0.8%	5.22µM*	4.6%	106.3	i
